This is an account of results in PubChem BioAssay AID411 (National Center for Advancing Translational Sciences (NCATS), 2006).

In all, about 72,000 compounds went through this assay and about 1,600 (2.2%) were called active. The full list was thinned out, with actives kept by preference. A number with no mark means an inactive call. Calls follow the shape of the dose curve; as a rule, active = well fitted inhibition curve with a large enough effect; inconclusive = small, poorly fitted or top-dose-only effect; inactive = flat fitted curve, though single readings scatter.
% is scaled to controls: 0 for no effect and ±100 for the full control effect; potency is read from the fitted curve at half-maximal effect.

Luciferin 4-monooxygenase (Photinus pyralis), sequence (P08659 whole entry, looked up): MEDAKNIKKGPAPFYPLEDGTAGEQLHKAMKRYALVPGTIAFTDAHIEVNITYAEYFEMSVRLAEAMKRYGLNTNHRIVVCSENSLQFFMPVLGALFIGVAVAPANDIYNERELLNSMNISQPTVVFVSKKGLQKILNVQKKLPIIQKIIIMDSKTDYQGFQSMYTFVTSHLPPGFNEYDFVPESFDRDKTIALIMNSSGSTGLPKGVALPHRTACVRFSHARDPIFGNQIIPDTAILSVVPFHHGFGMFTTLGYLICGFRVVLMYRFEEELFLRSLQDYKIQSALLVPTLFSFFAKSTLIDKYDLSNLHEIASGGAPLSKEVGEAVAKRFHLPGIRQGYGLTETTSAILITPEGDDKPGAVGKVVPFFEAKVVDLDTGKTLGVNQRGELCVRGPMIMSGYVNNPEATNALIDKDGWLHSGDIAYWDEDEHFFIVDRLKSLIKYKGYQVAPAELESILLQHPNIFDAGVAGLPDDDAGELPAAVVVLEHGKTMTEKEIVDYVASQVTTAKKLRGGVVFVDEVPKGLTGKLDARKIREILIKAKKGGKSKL

The test deals with Luciferin 4-monooxygenase (Photinus pyralis) (UniProt P08659). Kind of test: qHTS Assay for Inhibitors of Firefly Luciferase. Also: nearly all actives have a fitted effect of over 40% in size. As to conditions: purified firefly luciferase, luminescence, 8 min; series mostly up to 57.1 µM; activity change, negative = inhibition: at the top concentration. How it is done:
To aid in the interpretation of high-throughput screening (HTS) results derived from luciferase-based assays, we used quantitative HTS, an approach that defines the concentration-response behavior of each library sample, to profile the ATP-dependent luciferase from Photinus pyralis against more than 72 000 samples. Luciferase (PKLight, Cambrex Corporation) was assayed for its ability to generate light using ATP and luciferin as substrates. The ATP concentration in the assay (10 uM) was within the linear range of enzyme activity for the assay conditions used. See following reference for further details: [1] Auld DS, Southall NT, Jadhav A, Johnson RL, Diller DJ, Simeonov A, Austin CP, Inglese J. Characterization of chemical libraries for luciferase inhibitory activity. J Med Chem. 2008 Apr 24;51(8):2372-86. Auld DS, Zhang YQ, Southall NT, Rai G, Landsman M, Maclure J, Langevin D, Thomas CJ, Austin CP, Inglese J. A Basis for Reduced Chemical Library Inhibition of Firefly Luciferase Obtained from Directed Evolution. J. Med. Chem., 2009, 52 (5), pp 1450#1458 [3] Auld DS, Thorne N, Nguyen DT, Inglese J. A specific mechanism for nonspecific activation in reporter-gene assays. ACS Chem Biol. 2008 Aug 15;3(8):463-70. Auld DS, Thorne N, Maguire WF, Inglese J. Mechanism of PTC124 activity in cell-based luciferase assays of nonsense codon suppression. Proc Natl Acad Sci U S A. 2009 Mar 3;106(9):3585-90. Inglese J, Auld DS, Jadhav A, Johnson RL, Simeonov A, Yasgar A, Zheng W, Austin CP. Quantitative high-throughput screening: a titration-based approach that efficiently identifies biological activities in large chemical libraries. Proc Natl Acad Sci U S A. 2006 Aug 1;103(31):11473-8.
Four uL of substrate mix (final concentration, 50 mM imidazole pH 7.2, 50 mM KCl, 7 mM MgCl2, 10 uM ATP, 0.01% Tween 20, 0.05% BSA) was dispensed into white 1536 well plates. Twenty-three nL of compound was delivered by a pin tool and 2 uL of luciferase detector mix (PKLight, Cambrex) was added. Following 8-minute incubation at ambient temperature, luminescence was measured by a ViewLux (Perkin Elmer) at 5 seconds exposure/plate.
On the technique in general: In qHTS, concentration-response curves come from the screen itself.
For `COc1ccc(NC(=O)Nc2cccc3cccnc23)cc1`, the Potency is 5.01 µM (active).

Turning to `CC[C@]1(O)C(=O)OCc2c1cc1n(c2=O)Cc2cc3ccccc3nc2-1`, the activity change, negative = inhibition is 1.26% [at 11.4 µM].

Regarding `CC(C)(c1ccc(OC[C@@H]2CO2)cc1)c1ccc(OC[C@H]2CO2)cc1`, the “activity change, negative = inhibition” value was 2.01%.

On to `c1ccc(CN2CC[C@@]3(CCCNC3)C2)cc1`, for which the activity change, negative = inhibition was 0.194% [at 11.4 µM].

For the compound `Cc1cccc([C@H](C)c2cnc[nH]2)c1C`, the “activity change, negative = inhibition” value is -0.831%.
